# PubChem BioAssay AID651820 (National Center for Advancing Translational Sciences (NCATS), 2012)
# Among all 340,000 compounds or so, about 12,000 (3.5%) were called active. Not shown: some 18% with an inconclusive outcome. The full list was thinned out, with actives kept by preference. Unmarked numbers belong to inactive results. Calls come from the whole dose curve; as a rule, active = well fitted inhibition curve with a large enough effect; inconclusive = small, poorly fitted or top-dose-only effect, or another doubt; inactive = no such curve, though single readings can be large or run the other way.
# Assay: qHTS Assay for Inhibitors of Hepatitis C Virus (HCV)
# Settings: Huh7.5.1 HCVcc-Cre infection, luciferase reporter, 44 h; series mostly up to 41.8 µM; activity change, negative = inhibition: at the top concentration
# In short: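 1,000 cells/well; 4 h culture; + compound; + HCVcc-Cre (~0.5 moi); 44 h; luciferase substrate, RT 15 min; read 15 sec.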
# % is set by controls: 0 for no effect and ±100 for the full control effect; potency is the fitted concentration of half-maximal effect.
SMILES,"activity change, negative = inhibition",Potency
COc1ccc(-c2nn(-c3ccccc3)cc2C(=O)Nc2nccs2)cc1OC,–,2.51 µM (active)
CN(C)C1=NC[C@H](Cc2ccccc2)N1CCc1ccc(F)cc1,9.99%,–
COC(=O)c1c(NC(=O)C2CC(C)=C(C)CC2C(=O)O)sc2c1CCCCC2 (stereo not drawn),0.726%,–
CC1CCN(C(=O)COC(=O)c2cc(S(=O)(=O)N3CCOCC3)ccc2Cl)CC1,9.19%,–
Cc1noc(C)c1CSCC(=O)Nc1ccc(Br)cc1Cl,-2.49%,–
COc1ccc(CN2C(CC(=O)Nc3cccnc3)c3ccc(C(F)(F)F)cc3S2(=O)=O)cc1 (stereo not drawn),5.53%,–
COc1ccc(C2=NS(=O)(=O)N(C)C(C(=O)NC(C)c3ccccc3)=C2)cc1 (stereo not drawn),-16.6%,–
Nc1cc2c(cc1Br)-c1ccc(F)cc1C2=O,–,12.6 µM (active)
O=C(c1cc(-c2ccc(F)cc2)on1)N1CCN(c2ccc(F)cc2)CC1,-27%,–
CNS(=O)(=O)c1cccc(C(=O)NC2CCCc3ccccc32)c1 (stereo not drawn),-13.6%,–
C=C(C)CNc1cc(S(=O)(=O)N2CCOCC2)ccc1Oc1ccccc1,-4.73%,–
C=CC[C@H](CC(=O)NCCO)C(=O)N[C@@H](COC(=O)[C@@H](CC=C)Cc1ccc(F)cc1)Cc1c[nH]c2ccccc12,-1.64%,–
Cc1oc2c(F)c(F)c(F)c(F)c2c1S(=O)(=O)Nc1cccc(C(F)(F)F)c1,–,4.47 µM (active)
Cn1cc(/C=C/c2nc3ccccc3c(=O)n2-c2cccc([N+](=O)[O-])c2)c2ccccc21,1.56%,–
CCOc1ccc(C(=O)CCC(=O)Nc2ccncc2)cc1,0.752%,–
Cc1cc(C(=O)OCC(=O)Nc2ccccc2Cl)c(C)o1,22.3%,–
COc1ccc(CNC(=O)COC(=O)c2sccc2C)cc1OC,-7.13%,–
O=C(Nc1c[nH]c(=O)[nH]c1=O)OCc1ccccc1,6.8%,–
CCNS(=O)(=O)c1ccc(CCC(=O)N2CCN(c3cc(Cl)ccc3C)CC2)cc1,–,11.2 µM (active)
COc1cccc(Nc2nc(N)c([N+](=O)[O-])c(NCc3ccco3)n2)c1,–,10 µM (active)
Cc1cccc(-c2oc3ccc(-c4ccc5c(c4)OCO5)cc3c2C#Cc2cncn2C)c1,4.36%,–

SMILES,"activity change, negative = inhibition",Potency
N=C1C(c2nc3ccccc3s2)=C(O)CN1NC(=O)c1ccc([N+](=O)[O-])cc1,–,11.2 µM (active)
CCN1CCN(C(=O)CSc2ccc(C)cc2)CC1,11%,–
COc1ccc(OC)c(Nc2nc(-c3ccc(O)c(O)c3)cs2)c1,–,10 µM (active)
CCN(CC)c1ccc(C(=O)N/N=C/c2ccc(N3CCOCC3)cc2)cc1,1.15%,–
COC1=CC(=O)OC(C)(c2ccccc2)C1 (stereo not drawn),15.7%,–
CC(C)Sc1nc(N)nc2c1ncn2C1OC(CO)C(O)C1O (stereo not drawn),5.19%,–
COc1cc(/C=N/O)cc(Br)c1OS(=O)(=O)c1ccc(C)cc1,-28.6%,–
Cc1cc2cc(CNC(=O)c3ccc(S(=O)(=O)N4CCOCC4)cc3)ccc2[nH]1,-2.6%,–
Nc1ccc2c(c1)C(O)c1ccc(Cl)cc1-2 (stereo not drawn),-6.9%,–
O=C(COc1cccnc1[N+](=O)[O-])Nc1ccc(Cl)cc1F,2.37%,–
Nc1nc(-c2ccccc2)cc(-c2ccccc2)n1,–,10 µM (active)
Cc1ccc(C)c(NC(=O)C(c2ccccc2)N2CCN(CC(=O)NC3CC3)CC2)c1 (stereo not drawn),20.5%,–
CCN(CC)C(=O)[C@H]1C[C@H](CC(=O)NCC23CC4CC(CC(C4)C2)C3)C(=O)N2CCc3c([nH]c4cc(CCC(=O)N(C)C)ccc34)[C@]12C,-5.73% [at 8.37 µM],–
CCCNS(=O)(=O)c1ccc(CCC(=O)N2CCCC2)cc1,-7.28%,–
CSc1nsc(NC(=O)Nc2ccccc2)n1,-15.8%,–
CCN(CC(=O)NC(C)C)C(=O)c1cc(S(=O)(=O)N2CCCCC2)ccc1N1CCCCC1,26.8%,–
COC(=O)C1=C(C)Nc2ncnn2C1c1cccnc1 (stereo not drawn),4.06%,–
CN(C)CCOCCOc1ccc(Cl)c2ccccc12,–,10 µM (active)
Cc1ccccc1CSCCNC(=O)c1ccc(N(C)S(=O)(=O)c2ccccc2)cc1,–,10 µM (active)
COc1ccc(OC)c(S(=O)(=O)Nc2ccccc2F)c1,20.6%,–
Nc1ccc2[nH]c(=S)sc2c1,12.9%,–

SMILES,"activity change, negative = inhibition",Potency
C[C@H](NC(=O)c1[nH]cnc1C(=O)Nc1nccs1)c1ccccc1,7.12%,–
O=C(Nc1ccon1)c1cccc(Cl)c1,22.2%,–
Cc1cccc(OCCC(=O)OCc2csc(CC(=O)Nc3ccccc3C)n2)c1,-5.01%,–
CC(C)CC1(C)NC(=O)N(CC(=O)Nc2ccc3c(c2)OCCO3)C1=O (stereo not drawn),5.63%,–
Cc1ccc(NC(=O)Cn2c(C)csc2=O)cc1,11%,–
Cc1cc(C(=O)N/N=C/c2ccc(N3CCOCC3)cc2)c(C)o1,-11.3%,–
COCCN(C(=O)CC1CCCCC1)c1c(N)n(CC(C)C)c(=O)[nH]c1=O,2.89%,–
O=C(NCCCN1CCOCC1)c1cc(-c2cccc(O)c2)on1,11.8%,–
Cc1ccc(NC(=O)C(C)OC(=O)C2CC3CCCC(C2)C3=O)cc1S(=O)(=O)N1CCOCC1 (stereo not drawn),7.06%,–
COc1ccc2nc3n(c(=O)c2c1)-c1ccc(Cl)cc1C(=O)NC3Cc1ccccc1 (stereo not drawn),-23.3%,–
COc1ccc(CCNc2ncnc3nc[nH]c23)cc1OC,–,11.2 µM (active)
CCC1CCCCN1CCCNC(=O)c1cc2c(Cl)nc3ccccc3c2s1 (stereo not drawn),–,8.91 µM (active)
O=C(c1cccnc1)N(Cc1ccccc1)C(=O)c1cccnc1,7.13%,–
Cc1ccc(-c2cc(=O)[nH]c(NCc3ccccc3)n2)cc1,12.1%,–
CC(OC(=O)c1c(F)cccc1F)C(=O)NCCC1=CCCCC1 (stereo not drawn),4.45%,–
Nc1nc(Nc2ccccc2)nc(NCCO)c1[N+](=O)[O-],-14.4%,–
CC(=O)Nc1ccc(OCC(O)CN2CCN(c3ccccc3Cl)CC2)cc1 (stereo not drawn),3.6%,–
O=S1(=O)CCOC[C@H](Cc2ccccc2)N1Cc1ccccc1Br,-7.83%,–
COc1cc(O)c2c(=O)c3c(O)c(O)ccc3oc2c1OC,-35.3%,–
Cc1ccc(C)c(NC(=O)COC(=O)Cn2c(C)csc2=O)c1,11.3%,–
CN(C)S(=O)(=O)c1cccc(NC(=O)COC(=O)/C=C/c2cccs2)c1,7.42%,–
